Screening data: PubChem, several laboratories
Hits are enriched below; roughly 27% of the tested compounds scored in any of these assays.
CYP2C9 inhib: inhibitors of human CYP2C9; inhibition, % at 5 µM; CYP2C9 Supersomes, luciferin-H conversion, luminescence; 20% of 96,000 active;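 active = blocking of liver enzyme CYP2C9 beyond about 50% at 5 µM, limit read from the data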
CYP2C19 act: cytochrome P450 2C19 (human) activation; recombinant CYP2C19, luciferin-H EGE luminescence; hits give high values; 0 = fully inhibited enzyme, 1 = untreated enzyme; AID 1025; 96,000 tested, under 10 active; activation factor at 5 µM;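 active = activation factor of at least 2 at 5 µM in the primary screen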;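 also: 0 = wells with 2.5 mM tranylcypromine and 1 = vehicle-only wells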
sEH activator: soluble epoxide hydrolase (human) activation | P34913 | purified human sEH enzymatic activity, activator screen | activation, % at 2 µM | 0.04% of 91,000 active | AID 717; in the data active = activation above about 37%
Target sequence (P34913 whole entry, looked up): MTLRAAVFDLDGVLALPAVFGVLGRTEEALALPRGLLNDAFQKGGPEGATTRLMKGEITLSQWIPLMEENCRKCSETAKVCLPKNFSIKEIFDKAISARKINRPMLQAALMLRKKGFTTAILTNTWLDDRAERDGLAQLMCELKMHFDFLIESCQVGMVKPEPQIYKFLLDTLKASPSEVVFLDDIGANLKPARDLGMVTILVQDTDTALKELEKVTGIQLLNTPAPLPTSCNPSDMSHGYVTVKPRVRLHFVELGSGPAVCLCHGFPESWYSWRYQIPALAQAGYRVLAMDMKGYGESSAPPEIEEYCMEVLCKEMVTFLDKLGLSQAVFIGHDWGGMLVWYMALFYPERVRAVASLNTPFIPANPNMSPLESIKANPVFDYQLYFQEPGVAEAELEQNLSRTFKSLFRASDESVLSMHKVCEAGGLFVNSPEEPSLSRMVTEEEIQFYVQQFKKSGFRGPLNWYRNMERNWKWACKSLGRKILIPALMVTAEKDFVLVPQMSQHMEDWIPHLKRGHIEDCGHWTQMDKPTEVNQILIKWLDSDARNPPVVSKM
sEH inhibitor: blocks human soluble epoxide hydrolase activity | AID 707 | inhibition, % at 2 µM | recombinant human sEH enzymatic activity assay | 0.34% of 91,000 active; in the data active = inhibition above about 80%
CYP2C9 activ: CYP2C9 (human) activation; P11712; recombinant CYP2C9, luciferin-H conversion, luminescence; hits give high values; factor 1 = untreated enzyme, 0 = blocked; activation factor at 5 µM; 1.4% of 96,000 active;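 active = activation factor of 2 or more for CYP2C9 at a 5 µM dose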;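 also: 0 = sulfaphenazole-blocked wells and 1 = vehicle-only wells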
CYP2C19 inh: inhibitors of human CYP2C19 | P33261 | CYP2C19 Supersomes, luciferin-H EGE luminescence, 30 min | inhibition, % at 5 µM | 21% of 96,000 active | AID 778;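 active = CYP2C19 inhibition above a set limit at 5 µM in the primary screen, cut at about 50% in these data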;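 also: plate controls were negative control wells for no effect and 2.5 mM tranylcypromine positive control for full effect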
* = called active by the depositor.

How did COc1ccccc1NS(=O)(=O)c1ccc(C(=O)OCC(=O)NCc2ccco2)cc1 do in these assays?
CYP2C9 inhib: 85*; CYP2C19 act: 0.2; sEH activator: 6; sEH inhibitor: -4; CYP2C9 activ: 0.2; CYP2C19 inh: 84*

What do the screens show for `O=C(NCc1cccs1)c1cc(S(=O)(=O)N2CCCCC2)ccc1Cl`?
sEH activator: -38; sEH inhibitor: 40

How did COc1ccccc1-c1cc2nc(C)c(CCC(=O)NC(C)CCc3ccco3)c(C)n2n1 (stereo not drawn) do in these assays?
CYP2C9 inhib: 89*; CYP2C19 act: 0.1; sEH activator: -8; sEH inhibitor: 6; CYP2C9 activ: 0.1; CYP2C19 inh: 90*

How did O=C(COC(=O)c1ccc2c(c1)OCO2)NCc1ccc(Cl)cc1 do in these assays?
CYP2C9 inhib: -98; CYP2C19 act: 0.6; sEH activator: 7; sEH inhibitor: -9; CYP2C9 activ: 2*; CYP2C19 inh: 37

Results for O=C(NCc1ccc(Cl)cc1)C1CCCN(S(=O)(=O)c2cnc[nH]2)C1 (stereo not drawn) ?
CYP2C9 inhib: 96*; CYP2C19 act: 0; sEH activator: -20; sEH inhibitor: 21; CYP2C9 activ: 0; CYP2C19 inh: 99*

How did CC(C)OCCCNC(=O)c1ccncc1 do in these assays?
CYP2C9 inhib: 75*; CYP2C19 act: 0.1; CYP2C9 activ: 0.2; CYP2C19 inh: 89*

How did COCCCNC(=O)c1ccccc1NS(C)(=O)=O do in these assays?
CYP2C9 inhib: -5; CYP2C19 act: 1; sEH activator: -2; sEH inhibitor: 3; CYP2C9 activ: 1.1; CYP2C19 inh: 1

Results for CCOc1ccc(C(=O)CCC(=O)O)cc1 ?
CYP2C9 inhib: 7; CYP2C19 act: 0.7; sEH activator: -9; sEH inhibitor: 10; CYP2C9 activ: 0.9; CYP2C19 inh: 28

What do the screens show for `CCCCN(CCCC)S(=O)(=O)c1ccc(OC)c2ncccc12`?
CYP2C9 inhib: 66*; CYP2C19 act: 0.9; CYP2C9 activ: 0.3; CYP2C19 inh: 14

What do the screens show for `O=[N+]([O-])c1cccc(-c2nc(-c3cccs3)c(-c3cccs3)[nH]2)c1`?
CYP2C9 inhib: 58*; CYP2C19 act: 0.9; sEH activator: -3; sEH inhibitor: 3; CYP2C9 activ: 0.4; CYP2C19 inh: 12

Results for CN1/C(=C\C=Nc2ccc3ccccc3c2)C(C)(C)c2ccccc21 ?
CYP2C9 inhib: 1; CYP2C19 act: 0.7; sEH activator: -7; sEH inhibitor: 5; CYP2C9 activ: 1; CYP2C19 inh: 30

What do the screens show for `Cc1cc(C(=O)OCC(=O)Nc2ccc(F)cc2F)c(C)o1`?
CYP2C9 inhib: 27; CYP2C19 act: 0.4; sEH activator: -21; sEH inhibitor: 22; CYP2C9 activ: 0.7; CYP2C19 inh: 56*

Results for COc1ccc(C(=O)N2c3ccc(F)cc3CCC2C)cc1OC (stereo not drawn) ?
CYP2C9 inhib: 2; CYP2C19 act: 1; sEH activator: -27; sEH inhibitor: 27; CYP2C9 activ: 1; CYP2C19 inh: -2

What do the screens show for `O=C(NCc1cccnc1)c1cccc(Cl)c1`?
CYP2C9 inhib: -23; CYP2C19 act: 0.3; sEH activator: 9; sEH inhibitor: -6; CYP2C9 activ: 1.2; CYP2C19 inh: 73*

Results for COc1ccc(CCNC(=O)c2cc3ccccn3n2)c(OC)c1OC ?
CYP2C9 inhib: 17; CYP2C19 act: 0.2; CYP2C9 activ: 0.8; CYP2C19 inh: 75*

What do the screens show for `COc1ccccc1C(=O)NCCN1CCN(C(=O)c2ccccc2OC)CC1`?
CYP2C9 inhib: -1; CYP2C19 act: 0.9; sEH activator: -2; sEH inhibitor: 4; CYP2C9 activ: 1; CYP2C19 inh: 6

Results for N#CCCn1c(SCC(=O)N2CCN(S(=O)(=O)c3ccccc3)CC2)nc2ccccc21 ?
CYP2C9 inhib: 10; CYP2C19 act: 1; sEH activator: -8; sEH inhibitor: 11; CYP2C9 activ: 0.9; CYP2C19 inh: -4

What do the screens show for `COC(=O)c1ccc(-c2nc3cc(Cl)c(N)cc3s2)cc1`?
CYP2C9 inhib: 11; CYP2C19 act: 0.4; sEH activator: 4; sEH inhibitor: -4; CYP2C9 activ: 0.9; CYP2C19 inh: 60*

How did CC(C)NS(=O)(=O)c1ccc(NC(=O)CCc2ccccc2)cc1 do in these assays?
CYP2C9 inhib: 42; CYP2C19 act: 0.8; sEH activator: 6; sEH inhibitor: -8; CYP2C9 activ: 0.6; CYP2C19 inh: 22

What do the screens show for `O=C(c1ccc2c(=O)n(Cc3ccc4c(c3)OCO4)c(=S)[nH]c2c1)N1CCCCC1`?
CYP2C9 inhib: 6; CYP2C19 act: 0.9; sEH activator: -82; sEH inhibitor: 82*; CYP2C9 activ: 0.9; CYP2C19 inh: 10

How did O=C(CSCc1ccc(F)cc1)NCc1ccco1 do in these assays?
CYP2C9 inhib: 40; CYP2C19 act: 0.3; sEH activator: -3; sEH inhibitor: 5; CYP2C9 activ: 0.6; CYP2C19 inh: 70*

Results for O=C(c1cc(-c2ccncc2)nc2ccccc12)N1CCN(c2ccc(N3CCOCC3)nn2)CC1 ?
CYP2C9 inhib: 68*; CYP2C19 act: 0.6; sEH activator: 2; sEH inhibitor: -3; CYP2C9 activ: 0.3; CYP2C19 inh: 38

What do the screens show for `O=C1CC(N(C(=O)c2ccco2)c2cccc(Cl)c2)C(=O)N1c1cccc(Cl)c1` (stereo not drawn)?
CYP2C9 inhib: 92*; CYP2C19 act: 0.1; sEH activator: 0; sEH inhibitor: 1; CYP2C9 activ: 0.1; CYP2C19 inh: 91*

Results for CCOc1ccc2[nH]c(=O)c(CN(CC3CCCN3CC)C(=O)NCc3ccccc3)cc2c1 (stereo not drawn) ?
CYP2C9 inhib: 20; CYP2C19 act: 0.8; CYP2C9 activ: 0.8; CYP2C19 inh: 19

How did CN(c1ccccc1C(=O)Nc1ccc(S(=O)(=O)N2CCCC2)cc1)S(C)(=O)=O do in these assays?
CYP2C9 inhib: 64*; CYP2C19 act: 0.9; sEH activator: 2; sEH inhibitor: -4; CYP2C9 activ: 0.4; CYP2C19 inh: 8

What do the screens show for `OCCNc1nc(-c2cccnc2)nc2ccccc12`?
CYP2C9 inhib: 8; CYP2C19 act: 0.9; sEH activator: 1; sEH inhibitor: -4; CYP2C9 activ: 0.9; CYP2C19 inh: 15

How did CCCNC(=O)NC1C(NC(=O)NCCC)N(C)C(=O)N1C (stereo not drawn) do in these assays?
CYP2C9 inhib: 1; CYP2C19 act: 0.9; sEH activator: 11; sEH inhibitor: -8; CYP2C9 activ: 1; CYP2C19 inh: 9

How did O=C(O)c1ccc(CSCc2c(F)cccc2Cl)o1 do in these assays?
CYP2C9 inhib: -11; CYP2C19 act: 1.1; sEH activator: 4; sEH inhibitor: -5; CYP2C9 activ: 1.1; CYP2C19 inh: -10
